# Reference: PubChem BioAssay
# Activity calls are given as the source filed them.
# Assays:
# [1] = compound effects on lung adenocarcinoma cell viability – A549, calcein-AM fluorescence, 48 h, basal, profiling panel (AID 1162); conditions: higher = more signal
# [2] = compound effects on differentiated 3T3-L1 adipocyte viability – cell-based, 3T3-L1 adipocytes, calcein-AM fluorescence, 48 h, basal, profiling panel (AID 1163); conditions: 3T3-L1 adipocytes viability, higher = more signal
# [3] = compound effects on hepatocellular carcinoma cell viability – HepG2, calcein-AM fluorescence, 48 h, basal, profiling panel (AID 1164); conditions: higher = more signal
# [4] = compound effects on multiple myeloma cell viability – MM1S, calcein-AM fluorescence, 48 h, basal, profiling panel (AID 1165); conditions: higher = more signal
# [5] = calcein-AM signal in unstimulated myeloma cells – cell-based, calcein-AM fluorescence, 48 h, PK04 Diversity Set, profiling panel (AID 1166); conditions: RPMI8226 myeloma viability, higher = more signal;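 also: cells grown under basal conditions without added stimulus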
# [6] = JC-1 mitochondrial signal, unstimulated HepG2 cells – cell-based, JC-1 fluorescence, 24 h, 100 nL compound, profiling panel (AID 1167); conditions: HepG2 mitochondrial potential, higher = more signal
# [7] = JC-1 mitochondrial signal, unstimulated adipocytes – cell-based, JC-1 fluorescence, 3T3-L1 adipocytes, 24 h, 100 nL compound, profiling panel (AID 1168); conditions: JC-1 mitochondrial fluorescence, higher = more signal, called active from +8 up or from −8 down
# [8] = JC-1 mitochondrial signal, unstimulated myeloma cells – cell-based, JC-1 fluorescence, RPMI8226, 24 h, 100 nL compound, profiling panel (AID 1169); conditions: JC-1 mitochondrial potential fluorescence, higher = more signal
# [9] = JC-1 mitochondrial signal, unstimulated MM1S myeloma – cell-based, JC-1 fluorescence, 24 h, 100 nL compound, profiling panel (AID 1170); conditions: MM1S mitochondrial potential, higher = more signal
# [10] = resazurin metabolic signal in A549 cells – cell-based, resazurin fluorescence, 24 h, PK04 Diversity Set, profiling panel (AID 1171); conditions: A549 viability, higher = more signal, called active from +8 up or from −8 down
# Also: test concentration not given here.
smiles,measurement,setting,value
CN(C)c1ccc(C(O)C2C=CC3C(=O)N(c4ccccc4)C(=O)C3N2Nc2ccccc2F)cc1 (stereo not given),z-score,[1],-0.225
same,z-score,[2],-0.528
same,z-score,[3],-0.799
same,z-score,[4],-0.343
same,z-score,[5],-1.18
same,z-score,[6],-2.24
same,z-score,[7],-1.08 (inactive)
same,z-score,[8],0.109
same,z-score,[9],-0.0359
same,z-score,[10],-0.416 (inactive)
COc1ccc(OC[C@H]2Cc3c(-c4ccccc4)nc4c(c3CO2)CN(CCOc2ccccc2)CC4)cc1,z-score,[1],0.823
same,z-score,[2],1.04
same,z-score,[3],0.562
same,z-score,[4],-2.69
same,z-score,[5],-1.81
same,z-score,[6],3.51
same,z-score,[7],0.367 (inactive)
same,z-score,[8],-0.177
same,z-score,[9],0.656
same,z-score,[10],-0.634 (inactive)
O=C1C[C@@H](O)[C@@H](O)[C@@H]2[C@@H]3C(=O)N(c4cccc(Oc5ccccc5)c4)C(=O)[C@@H]3CC[C@@H]12,z-score,[1],0.494
same,z-score,[2],-0.202
same,z-score,[3],-0.323
same,z-score,[4],0.309
same,z-score,[5],-0.0677
same,z-score,[6],-0.0107
same,z-score,[7],0.615 (inactive)
same,z-score,[8],0.54
same,z-score,[9],0.531
same,z-score,[10],-0.187 (inactive)
C[C@@H]1C=CCC(=O)OC[C@H](C)C(=O)OC[C@H]2O[C@H]1C=C[C@H]2O,z-score,[1],0.145
same,z-score,[2],-0.261
same,z-score,[3],-0.139
same,z-score,[4],-1.42
same,z-score,[5],-0.595
same,z-score,[6],0.482
same,z-score,[7],0.36 (inactive)
same,z-score,[8],-0.103
same,z-score,[9],-0.314
same,z-score,[10],0.172 (inactive)
CCOC(=O)CCN1C(=O)[C@H]2[C@H]3[C@H](O)[C@H](O)CC(=NNC(=O)OCc4ccc(OC)cc4)[C@@H]3CC[C@H]2C1=O,z-score,[1],-0.212
same,z-score,[2],-0.426
same,z-score,[3],-0.367
same,z-score,[4],0.717
same,z-score,[5],0.0819
same,z-score,[6],-0.547
same,z-score,[7],-0.0296 (inactive)
same,z-score,[8],-0.91
same,z-score,[9],-1.1
same,z-score,[10],-0.807 (inactive)
CCOC(=O)[C@H](Cc1ccccc1)NC(=O)CCC1CC(OC(=O)NCCc2ccc(F)cc2)CC2(CCCC(COC(=O)NCC(c3ccccc3)c3ccccc3)O2)O1 (stereo not given in full),z-score,[1],0.241
same,z-score,[2],-0.351
same,z-score,[3],-1.03
same,z-score,[4],-3.42
same,z-score,[5],-3.75
same,z-score,[6],0.368
same,z-score,[7],-0.88 (inactive)
same,z-score,[8],-1
same,z-score,[9],-2.12
same,z-score,[10],0.919 (inactive)
C[N+](C)(C)CCCCCCNC(=O)[C@@H]1C[C@@H]2C(=O)N3CCC[C@H]3C(=O)N2[C@@H]1c1cccc(OCCO)c1,z-score,[1],-0.465
same,z-score,[2],-0.0317
same,z-score,[3],-1.92
same,z-score,[4],0.826
same,z-score,[5],0.844
same,z-score,[6],-1.08
same,z-score,[7],0.217 (inactive)
same,z-score,[8],-0.00411
same,z-score,[9],-1.03
same,z-score,[10],1.12 (inactive)
CN1C(=O)[C@@]2(CCC(=O)OC(C)(C)C)N=C(c3ccc(OCCCO)cc3)O[C@H]2c2ccccc21,z-score,[1],0.575
same,z-score,[2],1.36
same,z-score,[3],-0.614
same,z-score,[4],-1.85
same,z-score,[5],-3.45
same,z-score,[6],0.543
same,z-score,[7],-0.207 (inactive)
same,z-score,[8],-1.18
same,z-score,[9],-0.696
same,z-score,[10],-0.54 (inactive)
O=C(NN=C1C[C@@H](O)[C@@H](O)[C@@H]2[C@@H]3C(=O)N(c4ccc(F)cc4F)C(=O)[C@@H]3CC[C@@H]12)OCc1ccccc1,z-score,[1],0.166
same,z-score,[2],-0.902
same,z-score,[3],-0.903
same,z-score,[4],0.655
same,z-score,[5],-0.768
same,z-score,[6],-0.121
same,z-score,[7],1.2 (inactive)
same,z-score,[8],-0.353
same,z-score,[9],-0.0309
same,z-score,[10],-0.0526 (inactive)
C#C[C@@H]1Oc2ccccc2S(=O)(=O)N2CCC[C@H]12,z-score,[1],-0.244
same,z-score,[2],-0.0897
same,z-score,[3],-0.48
same,z-score,[4],0.0671
same,z-score,[5],-1.71
same,z-score,[6],-0.998
same,z-score,[7],0.121 (inactive)
same,z-score,[8],0.51
same,z-score,[9],0.193
same,z-score,[10],-0.884 (inactive)
COC(=O)CC=C[C@@H](C)[C@H](OC)c1ccccc1Br,z-score,[1],0.408
same,z-score,[2],-0.662
same,z-score,[3],0.99
same,z-score,[4],-0.154
same,z-score,[5],-1.15
same,z-score,[6],0.845
same,z-score,[7],-0.288 (inactive)
same,z-score,[8],0.0131
same,z-score,[9],-0.515
same,z-score,[10],-0.0428 (inactive)
CC(C)(C)N1C(=O)[C@H]2[C@H]3[C@H](O)[C@H](O)CC(=NOCc4ccccc4)[C@@H]3CC[C@H]2C1=O,z-score,[1],0.366
same,z-score,[2],0.218
same,z-score,[3],0.586
same,z-score,[4],-0.0096
same,z-score,[5],0.519
same,z-score,[6],0.858
same,z-score,[7],-0.249 (inactive)
same,z-score,[8],0.701
same,z-score,[9],-1.01
same,z-score,[10],-1.58 (inactive)
CCN(CC)c1ccc(N2CC=CC34O[C@@H]5/C=C\CCC(C)OC(=O)C5[C@H]3C(=O)N(CCCO)[C@@H]4C2=O)cc1 (stereo not given in full),z-score,[1],0.28
same,z-score,[2],0.782
same,z-score,[3],0.109
same,z-score,[4],1.09
same,z-score,[5],0.264
same,z-score,[6],-0.356
same,z-score,[7],0.0214 (inactive)
same,z-score,[8],-0.245
same,z-score,[9],1.18
same,z-score,[10],-0.38 (inactive)
CCOC(=O)C[C@H]1[C@H](OC(=O)c2ccc(C(=O)c3ccccc3)cc2)[C@@H](NC(=O)c2ccc(-c3ccccc3)cc2)c2cc(OCCCO)ccc2N1C(=O)c1ccc2ccccc2n1,z-score,[1],1.03
same,z-score,[2],1.44
same,z-score,[3],1.35
same,z-score,[4],0.598
same,z-score,[5],1.08
same,z-score,[6],1.92
same,z-score,[7],1.98 (inactive)
same,z-score,[8],0.611
same,z-score,[9],-1.18
same,z-score,[10],0.336 (inactive)
O=C1O[C@@H](c2ccccc2)[C@@H](c2ccccc2)N2[C@@H](c3ccc(O)cc3)[C@]3(C(=O)Nc4ccccc43)[C@@H](C(=O)O)[C@H]12,z-score,[1],-0.517
same,z-score,[2],0.875
same,z-score,[3],-0.308
same,z-score,[4],-1.33
same,z-score,[5],-1.03
same,z-score,[6],-0.517
same,z-score,[7],0.0106 (inactive)
same,z-score,[8],-0.934
same,z-score,[9],-0.536
same,z-score,[10],-0.0947 (inactive)
O=C1[C@H]2[C@H]3[C@H](O)[C@H](O)CC(=NOCc4ccccc4)[C@@H]3CC[C@H]2C(=O)N1Cc1ccccc1,z-score,[1],-0.618
same,z-score,[2],-0.176
same,z-score,[3],-0.851
same,z-score,[4],0.188
same,z-score,[5],-0.16
same,z-score,[6],-0.169
same,z-score,[7],-0.399 (inactive)
same,z-score,[8],-0.164
same,z-score,[9],-0.926
same,z-score,[10],1.59 (inactive)
